In the library only some 15% were active in any assay of this set; here they are far more common.
DT40 TDP1 no CPT: qHTS for Inhibitors of human tyrosyl-DNA phosphodiesterase 1 (TDP1): qHTS in cells in absence of CPT; DT40 Tdp1-/- hTDP1 cells, no CPT, ATP luminescence, 48 h; Potency, µM (top dose mostly 46.2 µM), inactives show at the highest dose activity change, negative = growth inhibition, usual class: inhibitors; 15% of 420,000 active; AID 686978, 2013; note: nearly all actives have a fitted effect of over 55% in size
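Growth kinetics read by CellTiter-Glo luminescence after ≥48 hr at 37 °C. Cells: DT40 Tdp1-/- stably carrying human TDP1, 400 per well, compound exposure in the absence of CPT (DMSO vehicle).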
RORg inh: qHTS for inhibitors of ROR gamma transcriptional activity | Nuclear receptor ROR-gamma (Mus musculus), P51450 | Drosophila S2 Gal4-RORgamma UAS-luciferase reporter, 20 h | Potency, µM (series often up to 53.6 µM), for the others: top-dose activity change, negative = inhibition, most hits filed as inhibitors | 5.4% of 310,000 active | AID 2551, 2010; note: nearly all actives have a fitted effect of over 60% in size
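Luciferase reporter read in Schneider cells carrying Gal4-RORγ (mouse) and UAS-Photinus luciferase; cells given compound 1 h before 700 uM copper sulfate induction, then incubated 20 h at ambient temperature.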
ELG1 repair inh: qHTS screen for small molecules that inhibit ELG1-dependent DNA repair in human embryonic kidney (HEK293T) cells expressing luciferase-tagged ELG1; HEK293T ELG1-luciferase reporter, luminescence, 16 h; DNA damage induced by 5-fluorouridine; Potency, µM (doses to about 46.1 µM), for inactives: at the top dose activity change, negative = inhibition, actives largely listed as inhibitors; 2.3% of 330,000 active; note: nearly all actives have a fitted effect of over 55% in size
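In this reporter screen, reduction of luminescence relative to DMSO vehicle indicated activity. Compounds and 5-fluorouridine were added together to 2,000 cells per well, incubated for 16 hr at 37 °C, then developed with ONE-Glo.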
DT40 TDP1 CPT: qHTS for Inhibitors of human tyrosyl-DNA phosphodiesterase 1 (TDP1): qHTS in cells in presence of CPT; chicken DT40 Tdp1-/-;hTDP1 cells + 20 nM CPT, ATP luminescence, 48 h; Potency, µM (top dose mostly 46.2 µM), for inactives: at the highest dose activity change, negative = growth inhibition, usual class: inhibitors; 12% of 420,000 active; note: nearly all actives have a fitted effect of over 55% in size
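Chicken DT40 Tdp1-/- cells complemented with human TDP1, 400 cells/well, exposed to compounds plus 20 nM camptothecin for at least 48 h at 37 C; viability read as ATP content by CellTiter-Glo luminescence.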
VP16 counter: VP16 counterscreen qHTS for inhibitors of ROR gamma transcriptional activity. Drosophila S2 Gal4-VP16 UAS-luciferase, luminescence, 20 h. Potency, µM (top dose mostly 53.6 µM), without a hit: at the top dose activity, negative = inhibition, hits mostly inhibitors. 3.5% of 310,000 active;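 note: Gal4-VP16 expression switched on by copper sulfate through the metallothionein promoter; nearly all actives have a fitted effect of over 50% in size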
ALOX12 inh: Primary qHTS assay for inhibitors of human arachidonate 12S-lipoxygenase (ALOX12): Round 2 | Polyunsaturated fatty acid lipoxygenase ALOX12 (Homo sapiens), P18054 | purified 12hLO, xylenol orange hydroperoxide absorbance | Potency, µM (series often up to 108 µM), without a hit: at the highest dose activity change, negative = inhibition, usual class: inhibitors | 1.1% of 580,000 active
Target sequence (P18054 whole entry, looked up): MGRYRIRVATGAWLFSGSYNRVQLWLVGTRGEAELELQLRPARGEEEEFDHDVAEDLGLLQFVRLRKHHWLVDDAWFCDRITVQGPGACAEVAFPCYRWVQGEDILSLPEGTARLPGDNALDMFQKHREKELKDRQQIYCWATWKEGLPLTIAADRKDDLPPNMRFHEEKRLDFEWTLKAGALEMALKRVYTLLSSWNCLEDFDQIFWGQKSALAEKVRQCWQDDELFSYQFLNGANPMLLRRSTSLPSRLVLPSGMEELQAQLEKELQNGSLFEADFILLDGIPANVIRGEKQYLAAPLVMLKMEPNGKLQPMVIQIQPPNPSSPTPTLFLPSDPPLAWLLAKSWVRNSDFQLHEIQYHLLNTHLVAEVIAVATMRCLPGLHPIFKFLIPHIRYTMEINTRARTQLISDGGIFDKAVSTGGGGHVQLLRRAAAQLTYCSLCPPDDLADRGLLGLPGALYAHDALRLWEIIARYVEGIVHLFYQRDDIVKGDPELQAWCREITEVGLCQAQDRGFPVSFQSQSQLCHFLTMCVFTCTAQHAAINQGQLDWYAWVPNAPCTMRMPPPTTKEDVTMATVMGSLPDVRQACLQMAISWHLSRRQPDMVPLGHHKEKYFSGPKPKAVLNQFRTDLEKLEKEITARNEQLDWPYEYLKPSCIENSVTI
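Hydroperoxide product was detected by ferrous iron/xylenol orange as the 573 to 405 nm absorbance ratio. Arachidonic acid at 40 uM (final) was turned over for 30 min at room temperature by 150 nM human 12hLO, pH 7.0 Hepes buffer, after 15 min compound preincubation.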
* = called active by the depositor; ? = inconclusive; . = no result shown; [ ] = remark or other dose. Calls come from the whole dose curve; as a rule, active = well fitted curve in the direction sought with a large enough effect; inconclusive = small, poorly fitted or top-dose-only effect, or another doubt; inactive = no such curve, though single readings can be large; an effect the other way counts as inactive or inconclusive. % is set by controls: 0 for no effect and ±100 for the full control effect; potency is the fitted concentration of half-maximal effect.

SMILES | DT40 TDP1 no CPT | RORg inh | ELG1 repair inh | DT40 TDP1 CPT | VP16 counter | ALOX12 inh
COc1cc(C(=O)Nc2cccc(NC(=O)c3cccs3)c2)cc(OC)c1OC | 20.6µM* | ? | 8.2µM* | 20.6µM* | -4.1% | 16.6%
Cc1cccc(NC(=S)NC2CCCCCC2)c1C | 10.3µM* | 3.16µM* | -0.1% | 20.6µM* | 7.08µM* | 50.1µM*
CCCNc1cc(N2CCC(CCC(=O)NCc3cccc(OC)c3)CC2)ncn1 | . | . | . | . | . | 78.5%
CCCn1cc(NC(=O)c2cc(-c3ccccc3)on2)cn1 | 23.1µM* | 34.7% | ? | ? | 1.1% | 27.1%
COc1ccc(C=O)c(OCc2cn(CC(=O)c3ccc(O)cc3)nn2)c1 | -9.5% | . | . | -20.3% | . | 1.26µM*
CCCCCCN1CCN(C2CN(Cc3cn(Cc4cc(C)cc(C)c4)nn3)S(=O)(=O)C2)CC1 (configuration not stated) | 16.4µM* | . | . | ? | . | 0.0%
COc1ccc(NC(=O)CSC2=Nc3ccccc3C3=NC(Cc4ccccc4)C(=O)N23)cc1 (configuration not stated) | 20.6µM* | . | . | ? | . | -20.9%
O=C(Cc1cccc(Cl)c1)N1CCc2nc(-c3ccccc3)nc(-c3ccc(Cl)cc3)c2C1 | . | . | . | . | . | -5.5%
Cc1ccc(CCC(=O)O)c(C)c1 | . | . | . | . | . | 13.0%
Cn1c(=O)[nH]c(=O)c2c1nc(CN1CCN(c3ccccc3)CC1)n2Cc1c(F)cccc1Cl | ? | . | . | ? | . | -12.8%
Cc1ccc(S(=O)(=O)CC(=O)N2CCCCCC2)cc1 | -8.0% | 0.3% | 19.2% | -18.4% | -0.6% | 0.0%
COc1ccccc1-c1noc(-c2ccc(N3CCN(c4ccccc4)CC3)c([N+](=O)[O-])c2)n1 | 13µM* | . | . | 23.1µM* | . | 0.0%
Cc1cc2oc(=O)cc(COC(=O)C3CCCO3)c2cc1C (configuration not stated) | . | . | . | . | . | 25.1%
CC1CCC(NC(=O)c2csc3c2CCCCC3)CC1 (configuration not stated) | . | . | . | . | . | -25.6%
CSc1ccc(NC(=O)C2CCN(C(=O)c3ncn4c3COC(c3ccc(F)cc3)C4)CC2)cc1 (configuration not stated) | . | . | . | . | . | 19.7%
O=C(COc1ccccc1Cl)c1ccc2c(c1)CCCC2 | -22.2% | 14.1µM* | ? | -23.7% | ? | 9.9%
CN1CCN(C(=O)C2CCCN(c3nc(Cl)nc4nc[nH]c34)C2)CC1 (configuration not stated) | . | . | . | . | . | -8.7%
CC(=O)NN1C(=O)/C(=C2/Sc3ccccc3N2C)SC1=S | -5.6% | -2.5% | ? | -24.7% | 2.9% | 0.0%
O=C1c2ccccc2C(=O)N1CCCCN(C(=O)c1ccco1)c1ccc(Cl)cc1 | ? | -38.4% | ? | ? | ? | 7.7%
CCCCN1C(=S)NC[C@@H]1Cc1ccccc1 | ? | 1.78µM* | 8.3% | ? | 7.94µM* | ?
CCc1nc2c(OCCc3cccc(OC)c3)cccn2c1N(C)C(=O)c1cccs1 | ? | . | . | 20.6µM* | . | 20.5%
O/N=C(\c1ccc(Cl)cc1)c1cc2ccccc2o1 | 18.4µM* | ? | -6.7% | 18.4µM* | ? | ?
CCCCCCCCN1C(=O)[C@H](CC(=O)N2CCCCC2)C[C@@]2(C(=O)OC)CCCCC=C12 | 25.9µM* | . | . | ? | . | -9.7%
CCOc1ccccc1C1CC(=O)Nc2cc(C)c(C)cc21 (configuration not stated) | 4.11µM* | -8.0% | -9.0% | 2.59µM* | -5.2% | -10.2%
CC(C)N1CCc2c(sc(NC(=S)NC(=O)c3ccccc3)c2C#N)C1 | ? | ? | ? | -5.0% | ? | ?
SMILES | DT40 TDP1 no CPT | RORg inh | ELG1 repair inh | DT40 TDP1 CPT | VP16 counter | ALOX12 inh
Nc1c(Cl)cnn(-c2ccccc2)c1=O | -1.6% | . | . | 7.0% | . | 13.8%
O=C(NNc1nc(-c2ccccc2)cs1)c1ccc(F)cc1 | 0.8% | 2µM* | ? | 5.3% | 11.2µM* | -6.1%
CN1C(=O)c2cccn2CC1CNC(=O)C1CCCC1 (configuration not stated) | . | . | . | . | . | 22.7%
CCCCCCNC(=O)CCNC(=O)c1cccc(C)c1 | . | . | . | . | . | 14.3%
O=[N+]([O-])c1ccc(Br)c(CN2CCN(c3ncc(Cc4ccccc4)cn3)CC2)c1 | 20.6µM* | . | . | ? | . | -20.0%
Cc1cc(N2CCN(S(=O)(=O)c3ccccc3)CC2)c2ccccc2n1 | 18.4µM* | ? | ? | 16.4µM* | ? | 0.1%
O=C(NCc1nc(-c2ccc(C(F)(F)F)cc2)no1)Nc1ccc(OC(F)(F)F)cc1 | 8.2µM* | 2.0% | 0.0% | ? | ? | 270.9%
CCOC(=O)C1CCN(C(=O)CCc2c(C)nc3cc(-c4ccccc4)nn3c2C)CC1 | -27.9% | -34.1% | -0.3% | ? | 9.2% | 21.4%
C#CC[N+](C)(CC#CC=C)Cc1ccccc1 (configuration not stated) | . | . | . | . | . | 16.6%
COc1ccc(C(=O)c2c3ccc(OC)cc3[n+]([O-])n2CCCC(N)=O)cc1 | -15.9% | . | 0.4% | -1.4% | . | -8.0%
COc1cc(-c2cc(C(=O)Nc3nc4ccccc4s3)c3ccccc3n2)cc(OC)c1OC | 6.51µM* | -11.4% | 5.17µM* | 7.31µM* | 2.8% | -13.2%
CN1CCC2(C1)CN(CC1CC1)c1ccc(C(=O)NC3COC3)cc12 (configuration not stated) | . | . | . | . | . | 6.2%[176 µM]
